{
  "source": "PubChem BioAssay (NCATS)",
  "note": "Results filed as inconclusive are left out. The source made the active and inactive calls. Calls follow the shape of the dose curve; as a rule, active = well fitted inhibition curve with a large enough effect in the repeat runs; inconclusive = weak or mixed curves; inactive = no such curve, though single readings can be large or run the other way. % is scaled to controls: 0 for no effect and ±100 for the full control effect; potency is read from the fitted curve at half-maximal effect.",
  "data": [
    {"target": "Cytochrome P450 2C9 (Homo sapiens) (UniProt P11712)", "sequence (P11712 whole entry, looked up)": "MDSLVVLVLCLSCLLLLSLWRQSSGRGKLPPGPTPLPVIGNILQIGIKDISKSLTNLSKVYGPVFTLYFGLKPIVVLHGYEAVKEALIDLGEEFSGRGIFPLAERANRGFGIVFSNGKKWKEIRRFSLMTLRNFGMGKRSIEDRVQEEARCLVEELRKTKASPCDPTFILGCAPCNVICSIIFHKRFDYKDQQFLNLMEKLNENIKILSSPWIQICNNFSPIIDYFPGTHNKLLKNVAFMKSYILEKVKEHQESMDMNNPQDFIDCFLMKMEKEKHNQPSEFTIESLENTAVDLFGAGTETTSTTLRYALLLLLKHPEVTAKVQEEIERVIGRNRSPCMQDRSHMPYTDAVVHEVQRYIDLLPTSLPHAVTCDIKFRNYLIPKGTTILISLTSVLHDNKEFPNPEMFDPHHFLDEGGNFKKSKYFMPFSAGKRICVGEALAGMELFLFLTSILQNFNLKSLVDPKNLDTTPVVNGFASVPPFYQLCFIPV", "experiment": "Cytochrome P450 family 2 subfamily C member 9 (CYP2C9) small molecule antagonists: luciferase biochemical (cell-free) qHTS assay (AID 1645842); also: nearly all actives have a fitted effect of over 55% in size", "conditions": "P450-Glo CYP2C9 enzyme assay, luciferin luminescence; series mostly up to 57.4 µM; activity change, negative = inhibition: at the top concentration", "outline": "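Luminescence, after 20 min with luciferin detection reagent, reflected CYP2C9 turnover during a 1 h NADPH-driven reaction at 37C. Enzyme-substrate mix contained 0.4% bovine serum albumin and was preincubated with compound 10 min at room temperature.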", "values": [
      {"smiles": "CC(C)c1ccc(NC(=O)CSC2=Nc3ccccc3C3=NC(CC(=O)NC4CCCCC4)C(=O)N23)cc1", "note": "(centres undefined)", "Potency": "12 µM (active)"},
      {"smiles": "CCOc1cc(C(=O)Nc2ccc(-c3nc4ncccc4o3)cc2C)cc(OCC)c1OCC", "Potency": "7.56 µM (active)"},
      {"smiles": "Cc1cccc(NC(=O)Cn2c(=O)n(Cc3ccc(C(=O)NCc4ccc5c(c4)OCO5)cc3)c(=O)c3ccccc32)c1", "activity change, negative = inhibition": "4.29% (inactive)"},
      {"smiles": "Cc1ccccc1C(=O)Nc1cccc(-c2nc3cccnc3s2)c1", "Potency": "6.74 µM (active)"},
      {"smiles": "Cc1ccc(C2=CC(c3ccccc3C)n3c(nc4ccccc43)N2)cc1", "note": "(centres undefined)", "Potency": "3.38 µM (active)"},
      {"smiles": "COCCCNC(=O)C(=O)Nc1c2c(nn1-c1cccc(Cl)c1)CSC2", "Potency": "8.49 µM (active)"},
      {"smiles": "CCOc1ccc(S(=O)(=O)NCc2ccc3c(c2)CCN3C(=O)c2ccc(C)cc2)cc1", "Potency": "0.301 µM (active)"},
      {"smiles": "COc1ccc(CN(C2CCCCC2)[S+](=O)([O-])c2ccc(C)cc2)cc1OC", "Potency": "3.79 µM (active)"},
      {"smiles": "COc1ccc(-c2cn3cccnc3n2)cc1NC(=O)COc1ccccc1", "Potency": "4.77 µM (active)"},
      {"smiles": "Cc1ccc(CNC(=O)C2CCN(S(=O)(=O)c3c(C)noc3/C=C/c3ccccc3F)CC2)o1", "activity change, negative = inhibition": "7.45% (inactive)"},
      {"smiles": "CCOc1ccc(CNC(=O)Cn2c(=O)c3cccn3c3ccc(F)cc32)cc1OC", "activity change, negative = inhibition": "2.21% (inactive)"},
      {"smiles": "CCOc1cc(C(Nc2cc(C)ccn2)c2ccc3cccnc3c2O)ccc1OC", "note": "(centres undefined)", "Potency": "12.6 µM (active)"},
      {"smiles": "Cc1noc(/C=C/c2cccs2)c1S(=O)(=O)N1CCC(C(=O)NCc2ccc(Cl)cc2)CC1", "Potency": "0.213 µM (active)"},
      {"smiles": "COc1cccc(-c2cc(F)ccc2[C@H]2Cc3nc(N)nc(C)c3C(=O)N2)n1", "Potency": "6.74 µM (active)"},
      {"smiles": "Cc1ccc([S+](=O)([O-])NC2CC(C)(C)CC(C)(C)C2)cc1", "Potency": "2.13 µM (active)"},
      {"smiles": "O=C(CSc1nc2ccccc2n1Cc1cccc(Cl)c1)N1CCN(c2ccc(F)cc2)CC1", "Potency": "3.38 µM (active)"},
      {"smiles": "Cc1cccc(N2CCN(C(=O)CCC(=O)NNc3nc4ccccc4c4nc(C)nn34)CC2C)c1", "note": "(centres undefined)", "Potency": "9.52 µM (active)"},
      {"smiles": "COc1ccc(NC(=O)c2cnc[nH]2)cc1S(=O)(=O)Nc1ccc(Br)cc1", "Potency": "10.7 µM (active)"},
      {"smiles": "C=Cc1ccc(Cn2c(SCC(=O)N3CCN(c4ccc(F)cc4)CC3)nc3ccccc32)cc1", "Potency": "3.38 µM (active)"},
      {"smiles": "COc1ccc(C(C)=O)cc1CSc1nc(NCc2ccccc2)c2ccccc2n1", "Potency": "2.13 µM (active)"},
      {"smiles": "COc1ccccc1NC(=O)Cc1c(C(=O)O)[nH]c2ccc(Cl)cc12", "activity change, negative = inhibition": "20.5% (inactive)"},
      {"smiles": "CCOCCCNC(=O)CCC(=O)NNc1nc2ccccc2c2nc(-c3ccccc3)nn12", "Potency": "3.38 µM (active)"},
      {"smiles": "CC(=O)Nc1ccc(C)cc1-c1nc2ccccc2n(CC(=O)Nc2cc(Cl)ccc2C)c1=O", "Potency": "3.01 µM (active)"},
      {"smiles": "Cc1ccc(Nc2nc3ccccc3c3nnc(C)n23)c(C)c1", "Potency": "5.35 µM (active)"},
      {"smiles": "CCc1ccc(C2=CC(c3c(F)cccc3Cl)n3c(nc4ccccc43)N2)cc1", "note": "(centres undefined)", "Potency": "5.35 µM (active)"},
      {"smiles": "COc1cc(NC(=O)CSc2nc3ccccc3nc2Cc2ccccc2OC)cc(OC)c1", "Potency": "0.301 µM (active)"},
      {"smiles": "C=CC(C)(O)CCC=C(C)CCC=C(C)C", "note": "(centres undefined)", "Potency": "21.3 µM (active)"},
      {"smiles": "COc1ccc(CNC(=O)Cn2c(SCC(=O)Nc3ccc(C)c(C)c3)nc3ccccc32)cc1", "Potency": "2.39 µM (active)"},
      {"smiles": "Cc1ccc(Cn2c(SCC(=O)NCc3ccccc3)nc3ccsc3c2=O)cc1", "Potency": "6.74 µM (active)"},
      {"smiles": "Cc1ccc2ccc(C(Nc3ccccn3)c3ccccc3)c(O)c2n1", "note": "(centres undefined)", "Potency": "2.68 µM (active)"},
      {"smiles": "COc1ccc(C(=O)NC(c2ccccc2Cl)c2cc(Cl)c3cccnc3c2O)cc1", "note": "(centres undefined)", "Potency": "6.01 µM (active)"},
      {"smiles": "COc1ccc(NC(=O)C2=C(C)Nc3nc(SCc4ccccc4C)nn3C2c2cc(OC)c(O)c(OC)c2)cc1", "note": "(centres undefined)", "activity change, negative = inhibition": "-12.5% (inactive)"},
      {"smiles": "COc1ccc(Cn2c(CCC(=O)Nc3cc(C)cc(C)c3)nc3cccnc32)cc1", "Potency": "6.74 µM (active)"},
      {"smiles": "Oc1c(C(Nc2ccccn2)c2ccccc2F)ccc2cccnc12", "note": "(centres undefined)", "Potency": "19 µM (active)"},
      {"smiles": "Cc1nc2c3ccccc3nc(NNC(=O)CCC(=O)N3CCN(c4cccc(Cl)c4)CC3)n2n1", "Potency": "12 µM (active)"},
      {"smiles": "Nc1c(-c2nc(-c3ccc4c(c3)OCO4)cs2)c2ccccn2c1C(=O)c1ccccc1", "Potency": "0.425 µM (active)"},
      {"smiles": "COc1ccc(-c2n[nH]c3c2cnc2cc(OC)c(OC)cc23)cc1", "activity change, negative = inhibition": "-15.7% (inactive)"},
      {"smiles": "COc1ccc(NC(=O)CSc2nc3ccccc3n2Cc2cccc(OC)c2)cc1", "Potency": "2.68 µM (active)"},
      {"smiles": "COC(=O)c1cnc(N2CCN(c3ccc(OC)cc3)CC2)c2ccccc12", "Potency": "2.13 µM (active)"}
    ]}
  ]
}
